# Measured values: paper PMC4336329 (PLoS ONE, 2015)
# The whole screen tested about 310,000 compounds, of which about 14,000 (4.5%) showed an effect of 50% or more. The effect is printed as a negative number. Shown is part of a subset that was picked to be rich in strong results.
# Target: human ether-à-go-go-related gene (hERG) potassium channel (human, UniProt Q12809)
# Assay: primary screen, population patch clamp on CHO cells stably expressing hERG; higher = less effect of the substance
# 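Note: peak tail current of the secondary pulse compared with the same well before compound.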
# Chain of human ether-à-go-go-related gene (hERG) potassium channel (Q12809 whole entry, looked up): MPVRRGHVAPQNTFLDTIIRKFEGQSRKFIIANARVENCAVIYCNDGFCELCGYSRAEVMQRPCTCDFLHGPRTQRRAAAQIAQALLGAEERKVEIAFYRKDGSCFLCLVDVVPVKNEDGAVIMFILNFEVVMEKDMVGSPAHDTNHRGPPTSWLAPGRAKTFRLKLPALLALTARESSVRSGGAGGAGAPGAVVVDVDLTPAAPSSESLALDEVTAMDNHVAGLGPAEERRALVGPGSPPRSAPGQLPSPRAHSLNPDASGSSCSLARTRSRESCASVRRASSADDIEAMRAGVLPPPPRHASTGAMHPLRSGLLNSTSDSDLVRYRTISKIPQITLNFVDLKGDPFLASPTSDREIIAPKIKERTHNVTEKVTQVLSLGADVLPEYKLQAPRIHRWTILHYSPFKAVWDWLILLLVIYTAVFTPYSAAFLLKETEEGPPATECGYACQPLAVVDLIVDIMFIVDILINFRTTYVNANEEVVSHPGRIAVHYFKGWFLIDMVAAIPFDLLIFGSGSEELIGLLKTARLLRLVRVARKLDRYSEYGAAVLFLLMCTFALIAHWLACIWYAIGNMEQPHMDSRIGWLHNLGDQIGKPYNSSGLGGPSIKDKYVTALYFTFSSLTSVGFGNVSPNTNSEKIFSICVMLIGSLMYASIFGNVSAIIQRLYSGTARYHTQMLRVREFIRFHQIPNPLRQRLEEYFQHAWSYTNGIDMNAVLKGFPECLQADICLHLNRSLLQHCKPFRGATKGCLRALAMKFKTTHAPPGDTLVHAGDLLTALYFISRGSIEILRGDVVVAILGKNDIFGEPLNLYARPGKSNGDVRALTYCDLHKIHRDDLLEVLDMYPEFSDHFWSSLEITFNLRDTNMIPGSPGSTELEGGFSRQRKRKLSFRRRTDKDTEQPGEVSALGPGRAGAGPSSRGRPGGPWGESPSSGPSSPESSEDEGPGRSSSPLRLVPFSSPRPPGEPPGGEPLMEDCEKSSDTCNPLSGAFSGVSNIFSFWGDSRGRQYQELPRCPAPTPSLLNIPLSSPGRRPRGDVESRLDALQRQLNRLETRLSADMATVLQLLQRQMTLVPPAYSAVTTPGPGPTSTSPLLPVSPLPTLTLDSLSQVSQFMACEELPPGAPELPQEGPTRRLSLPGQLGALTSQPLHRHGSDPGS
row,Compound,"hERG current change (%, negative = inhibition) at 10uM"
1,CCCc1nnc(NC(=O)CCC(=O)NC2CCCCCC2)s1,13.7%
2,CCOc1cc(/C=N/NC(=O)c2nn(C)cc2Br)ccc1OCc1ccccc1Cl,-14.7%
3,COc1ccc(N2CCN(C(=O)CNS(=O)(=O)c3ccc(Br)s3)CC2)cc1,-27.6%
4,Cc1cccc(NC(=O)c2ccco2)c1C,22.4%
5,COc1ccc(CNC(=O)CN(Cc2cccs2)C(=O)CCC(=O)Nc2ccccn2)cc1,-41.1%
6,CC1CC(OCC(O)CN2CCN(Cc3ccccc3)CC2)CC(C)(C)C1.Cl (stereo not shown),-43.5%
7,CCc1cccc(C)c1NC(=O)C1C2CCC(O2)C1C(=O)O (stereo not shown),18.8%
8,Cc1ccc2cc(C(=O)O)c(C)nc2c1,11.6%
9,CCOC(=O)c1cccc(Nc2ncnc3ccc(C)cc23)c1,-59.3%
10,Cc1ccc(CN(Cc2ccccn2)C(=O)Nc2c(F)cccc2F)cc1,-0.968%
11,Cn1cc(-c2nnnn2-c2ccc(Cl)cc2)c(C(F)(F)F)n1,-4.49%
12,N#CCN1C(=O)NC2(CCCc3sccc32)C1=O (stereo not shown),11.1%
13,Cc1ccc(CSc2nnc(-c3ccccn3)n2C)cc1,-3.39%
14,COc1cccc(CN2CCCC(C(=O)c3ccc4c(c3)OCO4)C2)c1OC (stereo not shown),-63.3%
15,O=C(NCc1ccco1)c1cc(-c2ccncc2)nc2ccccc12,-18.5%
16,C=CCn1c(SCc2cccc(C#N)c2)nnc1-c1ccccc1O,-30.4%
17,CCc1ccc(NC(=S)NCC2CCCN2CC)cc1 (stereo not shown),-32.2%
18,CC(=O)Nc1ccc2nc(NC(=O)C(Cl)(Cl)Cl)sc2c1,31.1%
19,O=C(c1ccc(Cl)cc1Cl)c1ncc(C(F)(F)F)cc1Cl,-10.1%
20,CC(C)c1ccc(NC(=O)CSc2ncccc2C(=O)Oc2cccc([N+](=O)[O-])c2)cc1,8.39%
21,CCc1cc2c(cc3c(=O)n(CC(=O)NCCCN(CC)CC)nc(CC)n32)s1,-34.9%
22,Cn1c2ccccc2c2c(C(=O)NCc3ccco3)cn(C3CCCCC3)c(=O)c21,-33.4%
23,Cc1ccc(C(=O)N(Cc2cccnc2)Cc2cc3cc(C)ccc3n3nnnc23)cc1,-23.8%

row,Compound,"hERG current change (%, negative = inhibition) at 10uM"
1,Cc1ccc(N2CC(C(=O)Nc3ccccc3C(=O)NC3CCCCC3)CC2=O)cc1C (stereo not shown),-17.9%
2,CCOC(=O)c1sc(=S)n(-c2cccc(OC)c2)c1N,-7.09%
3,CCOc1ccc2nc(NC(=O)CN3CCN(C)CC3)sc2c1,-15.7%
4,COc1ccc(C)cc1S(=O)(=O)N1CCCC(C(=O)NC2CC2)C1 (stereo not shown),-0.49%
5,CC(C)c1cc(C(=O)N/N=C/c2cccnc2)cs1,-31.9%
6,COc1ccc(OC)c(NC(=O)CSc2ccc3nnc(-c4ccccn4)n3n2)c1,-69%
7,Cc1ccc(C)c(NC(=O)c2cc(S(=O)(=O)N3CCCCC3)ccc2N2CCOCC2)c1,-62.7%
8,CN(CC(=O)Nc1ccccc1Cl)C(=O)CSc1ncc(C(F)(F)F)cc1Cl,9.55%
9,CCCN=Cc1c(CCC)[nH]n(-c2nc3ccccc3s2)c1=O,-66.9%
10,COc1cc(C2NC(=O)NC(C)=C2C(C)=O)cc(OC)c1OC (stereo not shown),9.41%
11,COc1ccc(/C=N/NC(=O)c2ccc(NC(=O)C3CCCCC3)cc2)cc1O,24.3%
12,COc1cccc(NC(=S)NCc2cccnc2)c1,8.76%
13,COc1cc(NC(=O)CN2C(=O)NC(c3ccccc3)(c3ccccc3)C2=O)cc(OC)c1,5.79%
14,CCN1CCN(C(=O)COc2cc(=O)n(CC)c3ccccc23)CC1,-2.67%
15,CC1(C)CC(=O)C=C(Nc2ccc(OCC(F)(F)C(F)F)cc2)C1,-65.7%
16,COC(=O)C1CCN(C(=O)c2cc(OC)c(OC)c(OC)c2)CC1,19.3%
17,CCOc1ccc(NC(=O)N2CC=C(n3c(=O)[nH]c4ccccc43)CC2)cc1,-8.9%
18,COC(=O)c1cc2c(ccn2-c2ccc(F)cc2)n1Cc1cccc(OC)c1,0.0373%
19,COc1ccc(OCC(NS(=O)(=O)c2ccc(-n3cnnn3)cc2)C(C)C)cc1 (stereo not shown),-52.2%
20,Cc1ccc(S(=O)(=O)Cc2ccc(C(=O)N3CCN(c4ccc(F)cc4)CC3)o2)cc1,-69.5%
21,COc1ccc(C(=O)NC2CCc3ccccc32)cc1OC1CCN(C(C)=O)CC1 (stereo not shown),-0.012%
22,Cc1[nH]c2ccccc2c1C(C[N+](=O)[O-])c1cccc(O)c1 (stereo not shown),8.53%
23,COc1ccc(OC)c(N2CC(O)(c3ccccc3)[N+]3=C2SCCC3)c1.[Br-] (stereo not shown),-72.6%

row,Compound,"hERG current change (%, negative = inhibition) at 10uM"
1,Nc1nnc(SCC(=O)Nc2cccc(S(=O)(=O)N3CCCCC3)c2)s1,-12.8%
2,CC(NC(=O)C1CCCN(S(=O)(=O)c2cccs2)C1)c1ccccc1 (stereo not shown),6.73%
3,CCCCCC(=O)NNC(=O)Cc1ccc([N+](=O)[O-])cc1,-1.38%
4,COc1ccccc1C(CNC(=O)CNC(=O)c1ccc(Cl)c(Cl)c1)N1CCCC1 (stereo not shown),-32.9%
5,CCCC(=O)Nc1cccc(-c2cn3ccsc3n2)c1,-47.5%
6,CC(C)N1CCN(Cc2ccc(-c3ccccc3Cl)o2)CC1CCO (stereo not shown),-54.8%
7,CN(C)CCCN(C(=O)c1ccco1)c1nc2cc3c(cc2s1)OCO3.Cl,-43.7%
8,CCN(C(=O)c1sc(N)c(C#N)c1C)C1CCCCC1,9.21%
9,Cc1c(NC(=O)C(C)Sc2ccccc2)c(=O)n(-c2ccccc2)n1C (stereo not shown),-1.92%
10,CC(C)NS(=O)(=O)c1ccc(NC(=O)C(C)OC(=O)CCC2CCCC2)cc1 (stereo not shown),7.06%
11,CCn1cc2nc(SCC(=O)Nc3ccc(OC)cc3OC)n(Cc3ccc(OC)cc3)c(=O)c2n1,1.42%
12,COc1ccccc1C(=O)Nc1nnc(S(=O)(=O)N2CCCCCC2)s1,3.54%
13,CCc1nnc(SCC(=O)Nc2nccs2)n1CC,18%
14,CCOC(=O)C(=O)N/N=C/c1ccco1,11.3%
15,CC(OC(=O)c1nn(C)c(=O)c2ccccc12)C(=O)Nc1ccc(S(N)(=O)=O)cc1 (stereo not shown),11.6%
16,COc1cc(Br)cc(CN2CCN(C/C=C/c3ccccc3)CC2)c1O,-32.1%
17,COc1nc(Nc2ccccc2)nc(OC)n1,5.84%
18,O=C(N/C(=C\c1ccc(Cl)cc1)C(=O)N1CCOCC1)c1ccco1,-31.4%
19,CCOC(=O)c1cnc(COc2ccccc2Cl)[nH]c1=O,16%
20,C=CCN1C(=O)c2ccc(C(=O)N(CC)CC(=O)Nc3ccc(OC)cc3)cc2C1=O,-20%
21,COc1ccc(NC(=O)CN(C)C(=O)Cc2c(C)nc3ccccc3c2C)cc1,-46.1%
22,CC(=O)Nc1ccc(C(=O)CSc2nc3ccccc3n2CC(=O)N2CCCC2)cc1,11.1%
23,COC(=O)C1=C(O)/C(=C\c2ccc(OCC(=O)Nc3ccccc3OC)cc2)N=C1C,0.751%

row,Compound,"hERG current change (%, negative = inhibition) at 10uM"
1,O=C(NCCCN1CCOCC1)c1sc2cc(F)ccc2c1Cl,-44%
2,CCOc1ccc(CN2CCN(C3CCC3)CC2CCO)cc1 (stereo not shown),-19.2%
3,O=C(C1CC1)N1CCc2cc(Br)cc(S(=O)(=O)N3CCCCCC3)c21,-16.5%
4,COc1ccccc1NC(=S)N(Cc1ccco1)Cc1cc2cc(C)ccc2[nH]c1=O,3.67%
5,COc1ccc(OC(C)C(=O)NCC2CCCO2)cc1 (stereo not shown),18.5%
6,CC(=O)c1c(C)[nH]c(C(=O)COC(=O)COc2ccccc2F)c1C,-3.3%
7,COc1ccccc1N1CCN(C/C=C/c2ccc(N(C)C)cc2)CC1,-53.9%
8,CCOCCCNC(=S)Nc1ccc2nc(N3CCOCC3)cc(C)c2c1,-7.68%
9,CC(=O)c1ccc(OCC(=O)N2CCN(S(=O)(=O)c3ccc(C)cc3C)CC2)cc1,-61.6%
10,Cc1ccc(C2=CC(c3ccccc3)n3ncnc3N2)cc1 (stereo not shown),-15.8%
11,COC(=O)C1Sc2[nH]c(=O)sc2C(c2ccc(Cl)cc2)C1C(=O)OC (stereo not shown),-67%
12,O=C(NCCCn1ccnc1)/C(=C/c1ccc(F)cc1)NC(=O)c1ccccc1,-75.6%
13,COc1ccc(/C=N/Nc2ncc(C(F)(F)F)cc2Cl)cc1OC,3%
14,CCS(=O)(=O)NC(C)C(c1cccs1)N1CCN(c2ccc(OC)cc2)CC1 (stereo not shown),-7.31%
15,Cc1oc(-c2ccc(Cl)cc2)nc1CSCC(=O)NC1CCN(Cc2ccccc2)CC1,-73.1%
16,C/C(=N/NC(=O)c1cc(C(C)C)[nH]n1)c1cccs1,7.16%
17,O=C1N=C(N2CCOCC2)S/C1=C\C=C/c1ccccc1,-58.2%
18,Cc1ccc(-c2nn(-c3ccccc3)cc2C(=O)NCC2CCCO2)cc1 (stereo not shown),-25.8%
19,CCN(CC)c1ccc(C(=O)c2ccccc2C(=O)O)c(O)c1,3.8%
20,O=C(Cn1cnc2c(cnn2-c2ccccc2Cl)c1=O)N1CCc2ccccc21,-0.441%
21,COC(=O)c1ccc(COc2ccc(F)cc2)o1,-27.4%
22,O=C1NC(=S)N/C1=C/c1cc([N+](=O)[O-])ccc1O,12.8%
